Source: PubChem BioAssay (NCI)
This is part of a sample that, as a whole, favours compounds with a hit. Of some 79,000 tested, about 15% had one in any assay. A number with no mark means an inactive call. Active and inactive are the calls of the source. No stated cut-off is given here; in the data, active means growth inhibition above about 70%; inactive means the rest.

What was measured:
[1] = NCI Yeast Anticancer Drug Screen. Data for the rad50 strain (AID 155);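 further: 0% = growth of vehicle-only cultures of the same strain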; conditions: S. cerevisiae rad50 strain growth inhibition, active compounds read high
How it was run: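 Inhibition values express reduced yeast growth in compound-treated cultures relative to vehicle-treated controls.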

[2] = NCI Yeast Anticancer Drug Screen. Data for the mec2-1 strain (AID 157); conditions: S. cerevisiae mec2-1 strain, active compounds read high
How it was run: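 Vehicle-treated cultures served as reference for growth inhibition of compound-exposed mec2-1 yeast.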

[3] = NCI Yeast Anticancer Drug Screen. Data for the sgs1 mgt1 strain (AID 161);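 further: 0% = growth of cultures given vehicle only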; conditions: S. cerevisiae sgs1 mgt1 strain, active compounds read high
How it was run: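 Mutant yeast exposed to compound; growth scored against vehicle-only wells.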

[4] = NCI Yeast Anticancer Drug Screen. Data for the cln2 rad14 strain (AID 165);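 further: 0% = growth equal to vehicle treated cultures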; conditions: S. cerevisiae cln2 rad14 strain, active compounds read high
How it was run: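 Each compound was tested on cln2 rad14 yeast. Inhibition of growth was calculated against vehicle-exposed controls.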

[5] = NCI Yeast Anticancer Drug Screen. Data for the bub3 strain (AID 167); conditions: S. cerevisiae bub3 mutant strain, active compounds read high
How it was run: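 Steps: expose the mutant yeast strain to compound; grow alongside vehicle-treated cultures; measure growth; express inhibition against the vehicle cultures.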

[6] = NCI Yeast Anticancer Drug Screen. Data for the mlh1 rad18 strain (AID 175); conditions: S. cerevisiae mlh1 rad18 strain growth inhibition, active compounds read high
How it was run: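 Vehicle-treated cultures served as the reference for growth inhibition in a yeast strain carrying DNA damage repair alterations exposed to each compound.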

[7] = at 5.0 µM (retest, dose inferred, filed as 0.5)
[8] = at 50.0 µM (retest, dose inferred, filed as 5.0)

Row | SMILES | growth inhibition [1, 7] | growth inhibition [1, 8] | growth inhibition ([1]; at 50.0 µM) | growth inhibition [2, 7] | growth inhibition [2, 8] | growth inhibition ([2]; at 50.0 µM) | growth inhibition [3, 7] | growth inhibition [3, 8] | growth inhibition ([3]; at 50.0 µM) | growth inhibition [4, 7] | growth inhibition [4, 8] | growth inhibition ([4]; at 50.0 µM) | growth inhibition [5, 7] | growth inhibition [5, 8] | growth inhibition ([5]; at 50.0 µM) | growth inhibition [6, 7] | growth inhibition [6, 8] | growth inhibition ([6]; at 50.0 µM)
1 | CCCCCN1C(=O)C2C(C1=O)C1(Cl)C(Cl)=C(Cl)C2(Cl)C1(Cl)Cl (configuration not stated) | 37% | 95% (active) | 97% (active) | 35% | 97% (active) | 96.4% (active) | 16% | 95% (active) | 96.4% (active) | 16% | 95% (active) | 95.2% (active) | 12% | 96% (active) | 97.5% (active) | 33% | 96% (active) | 95.6% (active)
2 | COc1c(Br)cc(/C=C/[N+](=O)[O-])cc1Br | 98% (active) | 98% (active) | 92.4% (active) | 99% (active) | 99% (active) | 91.6% (active) | 98% (active) | 99% (active) | 89.8% (active) | 96% (active) | 97% (active) | 90.5% (active) | 99% (active) | 97% (active) | 88.2% (active) | 98% (active) | 98% (active) | 82.8% (active)
3 | CC(=O)[O][Sn]([CH3])([CH3])[c]1ccccc1 | 2% | 78% (active) | 81.2% (active) | 3% | 50% | 82.8% (active) | 1% | 92% (active) | 92.5% (active) | -13% | 77% (active) | 74.9% (active) | -6% | 83% (active) | 84.2% (active) | 3% | 94% (active) | 96.3% (active)
4 | CCC[CH2][Sn]1([CH2]CCC)[O]CCN2CCN(CC[O]1)CC2 | -4% | 12% | 74.1% (active) | -4% | 13% | 94% (active) | -3% | 9% | 83.2% (active) | -5% | 5% | 41.6% | -2% | 10% | 53.1% | -6% | 15% | 85.7% (active)
5 | N#CC(Cl)(Cl)CCl | 6% | 41% | -16.8% | -4% | 15% | 13.2% | 4% | 42% | -9% | -5% | 33% | 47% | 6% | 99% (active) | 0.15% | 2% | 38% | 2.5%
6 | CC(=O)c1ccc([As]=O)cc1 (configuration not stated) | 16% | 100% (active) | 99.8% (active) | 19% | 100% (active) | 99.8% (active) | 13% | 99% (active) | 99.8% (active) | -9% | 99% (active) | 99.4% (active) | -8% | 100% (active) | 99.5% (active) | 14% | 100% (active) | 99.5% (active)
7 | Cc1cc(OC(=O)N(CCCl)CCCl)c(C(C)C)cc1N=O | 19% | 91% (active) | 97.3% (active) | 20% | 97% (active) | 97.5% (active) | 17% | 96% (active) | 78.5% (active) | 10% | 92% (active) | 97.2% (active) | 1% | 94% (active) | 18.8% | 33% | 97% (active) | 97.7% (active)
8 | ClC1=C(Cl)C2(Cl)C(Cl)CC1(Cl)C2(Cl)Cl (configuration not stated) | 0% | -1% | 62% | -5% | -1% | 40.5% | -3% | -24% | 68.5% | 0% | -9% | 70.2% (active) | 0% | 2% | 1.4% | 14% | 2% | 83.7% (active)
9 | OCC1N2CCC(CC2)C1(O)O (configuration not stated) | -2% | 5% | -11.8% | 2% | -3% | -6.9% | -3% | 1% | 0.1% | 2% | 2% | -16.1% | 1% | -4% | 34.5% | -2% | -4% | -12.7%
10 | C1=C(/C=C2\CCCc3c(-c4ccccc4)cc(-c4ccccc4)[o+]c32)CCC/C1=C\C1=C2OC(c3ccccc3)=CC(c3ccccc3)=C2CCC1 | -11% | 14% | 36.6% | 3% | 2% | 52.8% | 4% | -8% | 66.6% | 18% | 25% | 40.9% | 10% | 30% | 71.2% (active) | 3% | 35% | 31.9%
11 | O=[N+]([O-])/C=C/c1cccc(F)c1 | 40% | 99% (active) | 99.5% (active) | 30% | 99% (active) | 99.7% (active) | 29% | 99% (active) | 99.6% (active) | 10% | 99% (active) | 99.3% (active) | 18% | 98% (active) | 99.5% (active) | 59% | 99% (active) | 99.4% (active)
12 | COc1ccc(NN=O)nc1 | 21% | 16% | 31.9% | 8% | 17% | -2.2% | 18% | 23% | -20.9% | 7% | 24% | -18.6% | 20% | 22% | -22.4% | 20% | 29% | 3.95%
13 | CN(C)c1ccc(C2N(Cc3ccc(N(CCCl)CCCl)cc3)CCCN2Cc2ccc(N(CCCl)CCCl)cc2)cc1 | 1% | 86% (active) | 52.5% | -18% | 55% | 5.2% | -1% | 79% (active) | 76.7% (active) | -1% | 65% | -6.3% | 0% | 95% (active) | 3.5% | -1% | 99% (active) | 32.9%
14 | C[CH2][Sn]([F])([CH2]C)[CH2]C | 8% | 75% (active) | 86.6% (active) | 6% | 92% (active) | 89.7% (active) | 9% | 90% (active) | 88.6% (active) | -6% | 60% | 64.2% | 3% | 76% (active) | 88.6% (active) | 5% | 89% (active) | 88.3% (active)
15 | COc1cc(C(CC(=O)N(CCCl)CCCl)c2ccc3c(c2)OCO3)cc(OC)c1OC (configuration not stated) | 3% | 0% | 6.9% | 0% | -2% | 10.1% | 13% | 2% | 20.8% | 0% | -15% | 25.5% | 2% | -2% | -2.7% | -2% | 0% | 46.1%
16 | C[C@]12CCCC[C@@H]1CC[C@@H]1[C@@H]2C(=O)C[C@@]2(C)[C@H]1CC[C@]2(C)O | 6% | 97% (active) | 60.4% | 0% | 99% (active) | 99% (active) | 0% | 99% (active) | 50.3% | 0% | 97% (active) | 20.6% | -4% | 80% (active) | 53% | 30% | 99% (active) | 98% (active)
17 | O=C1c2ccccc2C[CH]1[Hg][Cl] (configuration not stated) | 99% (active) | 99% (active) | 99.2% (active) | 100% (active) | 100% (active) | 99.5% (active) | 100% (active) | 99% (active) | 99.3% (active) | 99% (active) | 99% (active) | 96.2% (active) | 99% (active) | 99% (active) | 98.7% (active) | 99% (active) | 99% (active) | 99.3% (active)
18 | C#CC[As+](c1ccccc1)(c1ccccc1)c1ccccc1 | 31% | 98% (active) | 88.4% (active) | 29% | 99% (active) | 91.8% (active) | 45% | 100% (active) | 92.5% (active) | 37% | 95% (active) | 88.8% (active) | 34% | 99% (active) | 91.2% (active) | 45% | 98% (active) | 88.9% (active)
19 | CCCCCCCCN1CCN(CCCCCCCC)C2CCCCC21 (configuration not stated) (tested in a mixture with another compound) | 12% | 95% (active) | 67.2% | 4% | 96% (active) | 44.1% | 25% | 94% (active) | 70.2% (active) | 8% | 71% (active) | 56% | 20% | 99% (active) | 71.5% (active) | 18% | 96% (active) | 77% (active)
